Measured values as given in PubChem BioAssay (NCI).
This is part of a sample that, as a whole, favours compounds with a hit. Of some 83,000 tested, about 20% had one in any assay.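 Interpretation: 100, growth as untreated; towards 0, rising growth inhibition; 0, no net growth; 0 to -100, cell death. Compounds scoring below 10 were considered active.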 A number with no mark means an inactive call. The source made the active and inactive calls.

How the values were obtained:
Assay in all cases: NCI-60 one-dose screen, 48 h (100 = growth as untreated, 0 = no growth, -100 = all killed)
Details in all cases: 10 µM unless noted
[1] = system: HCT-15 colon
[2] = system: HT29 colon
[3] = system: SNB-75 CNS
[4] = system: SNB-19 CNS
[5] = system: U251 CNS
[6] = system: PC-3 prostate
[7] = system: SK-MEL-5 melanoma
[8] = system: UACC-62 melanoma
[9] = system: LOX IMVI melanoma
[10] = system: SK-MEL-28 melanoma

Compound | growth [1] | growth [2] | growth [3] | growth [4] | growth [5] | growth [6] | growth [7] | growth [8] | growth [9] | growth [10]
O=CN1N=C(c2ccc(Nc3ccnc4cc(Cl)ccc34)cc2)CC1c1ccccc1 (stereo not given) | 15.4% | 11.6% | 56.4% | 52.8% | 34.5% | 42.4% | 1.49% (active) | 38.4% | 13.7% | 44.4%
CNCCCNc1nc2ccccc2c2c(=O)c3cc(F)ccc3sc12 | 3.52% (active) | -39.7% (active) | 59.5% | 65% | 2.96% (active) | 39.6% | 73.7% | -1.88% (active) | -96.2% (active) | 50.1%
O=C(/C=C/c1sc(Cl)nc1Cl)c1ccccc1 | 30.4% | 88.6% | 86.5% | 96% | 69.9% | 84.8% | 102% | 93.5% | 3.61% (active) | 95.4%
Cc1nc2ccccc2c(/C=C/c2ccccc2)c1C(=O)/C=C/c1ccc(C(F)(F)F)cc1 | -19.9% (active) | 5.76% (active) | -5.13% (active) | -64.9% (active) | -62.1% (active) | -28% (active) | -78.9% (active) | -51.6% (active) | -87.4% (active) | -67% (active)
OC(COc1ccccc1Cl)CN1CCN(c2cccc(Cl)c2)CC1 (stereo not given) | 97.2% | 99.2% | 104% | 97.6% | 97.6% | 84.4% | 102% | 98.5% | 91.6% | 107%
O=c1ccn(Cc2cn(-c3c4ccccc4nc4ccccc34)nn2)c(=O)[nH]1 | 91.6% | 104% | 102% | 94.1% | 89.5% | 97.5% | 91.3% | 91.4% | 74.2% | 102%
O=[N+]([O-])c1ccc(Cl)c(-c2cc(CCCCO)on2)c1 | 110% | 103% | 81.7% | 95.4% | 101% | 104% | 104% | 93.8% | 97.6% | 107%
COc1cccc(Cc2cc(-c3ccccc3)nn(CC(=O)c3ccccc3)c2=O)c1 | 20.2% | 36.6% | 50.9% | 58% | 37.1% | 41.4% | 39.4% | 45.9% | 11.8% | 73.2%
Cc1cccc(OCC(O)CN2CCN(c3ccc(Cl)cc3)CC2)c1 (stereo not given) | 117% | 104% | 95.1% | 99.8% | 104% | 86.5% | 100% | 94.2% | 96.8% | 100%
COc1cc(/C=N/NC(=O)c2ccc(C)nc2)cc(OC)c1OC | 97.2% | 103% | 79.4% | 108% | 102% | 98.1% | 96.3% | 86.7% | 94.8% | 117%
COc1ccc(C(=O)C[C@]2(O)C(=O)Nc3c(Cl)ccc(Cl)c32)cc1 | 22.6% | 15.9% | -39.5% (active) | 38.9% | 33.9% | 34.3% | 34.6% | 46.4% | 45.9% | 60.4%
CCN(CC)S(=O)(=O)c1ccc(NC(=O)CSc2nnc(C)n2-c2ccccc2)cc1 | 113% | 111% | 98.5% | 102% | 104% | 95.2% | 105% | 92.8% | 102% | 108%
c1ccc(OCc2nnc(-c3ccc(Oc4ccccc4)cc3)o2)cc1 | 103% | 103% | 98.5% | 103% | 95.4% | 78.9% | 100% | 90.9% | 102% | 116%
CCOC(=O)C1=C(N)Oc2c(sc3c(C)cccc23)C1c1ccc(Cl)cc1 (stereo not given) | 15% | 14.8% | -9.45% (active) | 28.1% | 31.7% | 16.6% | 39.5% | 12.1% | 36.2% | 53.6%
NCCCNc1nc2ccccc2c2c(=O)c3cc(OC(F)(F)F)ccc3sc12 | -78.1% (active) | -32.9% (active) | 58.6% | 7.57% (active) | -63% (active) | 42.9% | 59.9% | 88.9% | -97.3% (active) | 84.7%
Nc1nn(C(=O)Nc2ccc(Cc3ccccc3)cc2)c2ccc(Cl)cc12 | 36.6% | 74% | 122% | 83.4% | 65.9% | 74.7% | 35.9% | 13.3% | 39% | 106%
COc1ccc(/C=N/Nc2cc(=O)[nH]c3ccc(Cl)cc23)cc1 | 39.5% | 3.92% (active) | 99% | 85.8% | 28.9% | 59.1% | 38.2% | 77.3% | 37.2% | 87.2%
N#Cc1ccc(NC(=O)c2sc3nc4c(cc3c2N)C(=O)CCC4)cc1 | 101% | 84.9% | 113% | 102% | 106% | 107% | 92.6% | 99.3% | 112% | 106%
NCCNc1nc2ccccc2c2c(=O)c3cccc(F)c3sc12 | 36.5% | 16.4% | 88% | 56.8% | 43.9% | 62.9% | 88.2% | 95.9% | 46.6% | 106%
Cc1cc(=O)oc2cc(OC(=O)N3CCN(C)CC3)ccc12 | 99.4% | 114% | 73.1% | 100% | 107% | 96.7% | 102% | 97.6% | 95.1% | 101%
CCCCCCCCCCCCCCCCCCOc1ccc(CC(=O)OCC[N+](C)(C)C)cc1 | 102% | 94.5% | 113% | 90.7% | 92.2% | 96.9% | 103% | 97.4% | 91.1% | 103%
C=C(C)[C@@H]1CC[C@]2(N=C=O)CC[C@]3(C)[C@H](CC[C@@H]4[C@@]5(C)Cc6c([nH]c7ccccc67)C(C)(C)[C@@H]5CC[C@]43C)[C@@H]12 | 47% | 98.5% | 79.8% | 91.4% | 65.4% | 40.3% | 101% | 101% | 87.7% | 106%
N#Cc1c(-c2ccccc2)nc(SCC(=O)Nc2nc(-c3ccc(Cl)cc3)cs2)[nH]c1=O | 104% | 93.3% | 84.3% | 101% | 95.3% | 91.6% | 97.9% | 88.4% | 100% | 101%
COc1cc(C(=O)N2N=C(c3ccc(S(C)(=O)=O)cc3)CC2c2ccco2)cc(OC)c1OC (stereo not given) | 39.4% | 24.9% | 46.9% | 75.9% | 57.7% | 51% | 39.8% | 29.3% | 50.5% | 89.2%
CCCCNC(=O)Oc1ccc(/C(=C(\C)c2ccc(Cl)cc2)c2ccc(OCCN3CCCCC3)cc2)cc1 | 23.8% | 10.9% | 80.3% | 93.5% | 59.3% | 63.8% | 74.2% | 83% | 79.8% | 80.1%
COc1ccc(-c2cc(-c3cc(OC)c(OC)c(OC)c3)nc(N3CCOCC3)c2C#N)cc1 | 66.6% | 76.1% | 72.3% | 86.7% | 64.5% | 62.7% | 75.3% | 57.5% | 74.7% | 56.8%
CCCCCCNC(=O)Oc1ccc(/C(=C(\C)c2ccc(Cl)cc2)c2ccc(OCCCN(C)C)cc2)cc1 | 8.75% (active) | 0.63% (active) | 79.1% | 79.8% | 42% | 79.6% | 86.2% | 96.9% | 39.5% | 97.2%
